# Measurements as given in PubChem BioAssay (NCI).
# The panel holds about 79,000 compounds, 15% with a hit somewhere; the sample as a whole holds those more often. Unmarked numbers belong to inactive results. Calls of active or inactive are those of the source. Cut-off read from the data, not from the text of the source: active = growth inhibition above about 70%; inactive = the rest.
# Experiments:
# [1] = NCI Yeast Anticancer Drug Screen. Data for the rad50 strain (AID 155);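 note: 0% = growth of vehicle-only cultures of the same strain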; conditions: S. cerevisiae rad50 strain growth inhibition; at 50.0 µM; hits give high values
# How it was run: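 Genetically altered yeast (DNA repair pathway); compound treatment; growth inhibition vs vehicle ctrl.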
# [2] = NCI Yeast Anticancer Drug Screen. Data for the mec2-1 strain (AID 157); conditions: S. cerevisiae mec2-1 strain, at 50.0 µM, hits give high values
# How it was run: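 Cells of the genetically defined mec2-1 yeast strain are incubated with test compound. Inhibition of growth is calculated against vehicle-treated controls.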
# [3] = NCI Yeast Anticancer Drug Screen. Data for the sgs1 mgt1 strain (AID 161);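 note: 0% = growth of cultures given vehicle only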; conditions: S. cerevisiae sgs1 mgt1 strain, at 50.0 µM, hits give high values
# How it was run: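 Mutant yeast exposed to compound; growth scored against vehicle-only wells.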
# [4] = NCI Yeast Anticancer Drug Screen. Data for the cln2 rad14 strain (AID 165);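 note: 0% = growth equal to vehicle treated cultures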; conditions: S. cerevisiae cln2 rad14 strain, at 50.0 µM, hits give high values
# How it was run: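 The screen exposed genetically defined yeast (cln2 rad14) to test compounds and scored growth inhibition relative to vehicle-treated controls.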
# [5] = NCI Yeast Anticancer Drug Screen. Data for the bub3 strain (AID 167); conditions: S. cerevisiae bub3 mutant strain, at 50.0 µM, hits give high values
# How it was run: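 Yeast carrying a defined mutation is treated with each compound, and growth is compared with that of vehicle-exposed cells to give inhibition.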
# [6] = NCI Yeast Anticancer Drug Screen. Data for the mlh1 rad18 strain (AID 175); conditions: S. cerevisiae mlh1 rad18 strain growth inhibition; at 50.0 µM; hits give high values
# How it was run: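 Compound-treated yeast growth, normalised to vehicle controls. Strain bears defined DNA repair mutations.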
SMILES,growth inhibition [1],growth inhibition [2],growth inhibition [3],growth inhibition [4],growth inhibition [5],growth inhibition [6]
NC(=O)NN1CC(=O)N(c2ccccc2)CC1=O,7.75%,8.2%,6.8%,-18.1%,14.2%,28.6%
OCC1OC(O)C(CO)OC1O (centres undefined),16.1%,-5.2%,3.7%,40.2%,22.2%,-5.2%
CC(C)CCCC(C)C1CCC2C3CC(=O)C4C=CCCC4(C)C3CCC12C (centres undefined),39.1%,19.5%,27.6%,24%,2.65%,34%
COc1ccc(/C(C)=N/N=C(\C)c2ccc(OC)cc2)cc1,7.45%,-28.1%,32.3%,12.3%,17.1%,13.6%
OCCCCN1CCCCC1,-1%,-1.95%,-13.2%,2.5%,-0.85%,-5.05%
Nc1nc2c(C(=O)c3ccco3)nnn2c2cccc(Cl)c12,10.7%,-2.7%,11.6%,11.2%,8.95%,5.85%
O=C(CC(O)(CCc1ccccc1)c1ccccc1)N1CCC(O)(c2ccccc2)CC1 (centres undefined),97.2% (active),98.5% (active),98.2% (active),97.6% (active),97.8% (active),98.2% (active)
CC(=O)Nc1ccc2oc(=O)[nH]c(=O)c2c1,10.8%,-15.1%,6.3%,9.9%,-18.6%,-0.55%
N#Cc1c2c([nH]c(=O)c1C#N)CCCC2,15.5%,10.5%,3.2%,9.15%,-8.75%,-23.1%
O=C(c1ccccc1)N1C(c2ccccc2)C1(c1ccccc1)C1(c2ccccc2)SCCCS1 (centres undefined),-17.6%,14.7%,-13.4%,-61.6%,-0.1%,-1.25%
CC1=CC(=O)/C(=C/N2C(=O)CNC2=S)C(=O)O1,-49.1%,-37.1%,-13.8%,15.4%,-4.25%,-45.1%
CC(=O)Nc1ccc(/C=N/NC(=O)c2ccc(O)cc2)cc1,1.7%,9.55%,-2%,4.15%,2.35%,0.9%
CC(CN1c2ccccc2Sc2ccccc21)N(C)CCO (centres undefined),3%,-24.7%,-4.05%,-1.6%,-4.3%,-0.9%
CCN(CC)CCC(C(=O)O)(c1ccccc1)C1(O)CCCC1 (centres undefined),-7.5%,-13.3%,-7.9%,-26.8%,7.1%,-25.9%
COc1ccc(-c2c3nc(c(-c4ccc(OC)cc4)c4[n-]c(c(-c5ccc(OC)cc5)c5nc(c(-c6ccc(OC)cc6)c6[n-]c2c2ccccc62)-c2ccccc2-5)c2ccccc42)-c2ccccc2-3)cc1.[Zn+2],-21.1%,-18.7%,-29.9%,6.75%,16.6%,-22.1%
OCC1OC(n2cc(I)c3c(Cl)ncnc32)C(O)C1O (centres undefined),0.7%,-15.4%,-4.05%,-36.8%,1.6%,3.95%
CSc1nc(NC2OCC(O)C(O)C2O)cc(=O)n1C (centres undefined),7.25%,-0.45%,7.4%,-4.9%,-26.9%,-2.95%
Cc1ccc(C)c(N2C(=O)C(=O)C(c3nc4ccccc4o3)/C(=N/N)C2=O)c1 (centres undefined),-18.8%,34%,14.2%,-17%,5.25%,-17.8%
CC(C)C(=O)Nc1ccc([N+](=O)[O-])cc1,26.1%,4.2%,10.8%,9.4%,-36%,-17.3%
